The results in this text go back to PubChem BioAssay.

The source made the active and inactive calls.

The nature of assay [1]: small molecules captured by biotinylated probe aFSTL3 – biochemical, small-molecule microarray, fluorescence 635/667, stem cell growth factor project, primary screen (AID 1064).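 Further: measures binding of the biotinylated anti-FSTL3 antibody to printed compounds.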 The settings on record: higher = more signal.
The nature of assay [2]: binders from COS7 lysate, DM2A8 probe, primary screen, torsin A project, cell lysate, small-molecule microarray, fluorescence 635/667 (AID 1065). The settings on record: higher = more signal, COS7 lysate expressing mutant human TOR1A.
Assay [3] can be described thus: small molecules captured by biotinylated probe aFGF2 – biochemical, small-molecule microarray, fluorescence 635/667, stem cell growth factor project, primary screen (AID 1067).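 Further: measures binding of biotinylated aFGF2 protein to printed compounds on slides; z-score merges feature fluorescence and signal-to-noise across triplicate slides.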 The conditions noted are these: higher = more signal.
Assay [4] is described as follows: small molecules captured by biotinylated probe aFGF10 – biochemical, small-molecule microarray, fluorescence 635/667, stem cell growth factor project, primary screen (AID 1071).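 Further: score merges 667 nm spot intensity and signal to noise from triplicate slides.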 The settings on record: higher = more signal.
The target in assay [5] is Neurogenic locus notch homolog protein 2 (Homo sapiens) (UniProt Q04721). As to the kind of experiment: small molecules binding Notch2 protein – biochemical, small-molecule microarray, 635 nm fluorescence, stem cell growth factors, primary screen (AID 1073). The settings on record: higher = more signal.
Chain of Neurogenic locus notch homolog protein 2 (Homo sapiens) (Q04721 whole entry, looked up, canonical isoform): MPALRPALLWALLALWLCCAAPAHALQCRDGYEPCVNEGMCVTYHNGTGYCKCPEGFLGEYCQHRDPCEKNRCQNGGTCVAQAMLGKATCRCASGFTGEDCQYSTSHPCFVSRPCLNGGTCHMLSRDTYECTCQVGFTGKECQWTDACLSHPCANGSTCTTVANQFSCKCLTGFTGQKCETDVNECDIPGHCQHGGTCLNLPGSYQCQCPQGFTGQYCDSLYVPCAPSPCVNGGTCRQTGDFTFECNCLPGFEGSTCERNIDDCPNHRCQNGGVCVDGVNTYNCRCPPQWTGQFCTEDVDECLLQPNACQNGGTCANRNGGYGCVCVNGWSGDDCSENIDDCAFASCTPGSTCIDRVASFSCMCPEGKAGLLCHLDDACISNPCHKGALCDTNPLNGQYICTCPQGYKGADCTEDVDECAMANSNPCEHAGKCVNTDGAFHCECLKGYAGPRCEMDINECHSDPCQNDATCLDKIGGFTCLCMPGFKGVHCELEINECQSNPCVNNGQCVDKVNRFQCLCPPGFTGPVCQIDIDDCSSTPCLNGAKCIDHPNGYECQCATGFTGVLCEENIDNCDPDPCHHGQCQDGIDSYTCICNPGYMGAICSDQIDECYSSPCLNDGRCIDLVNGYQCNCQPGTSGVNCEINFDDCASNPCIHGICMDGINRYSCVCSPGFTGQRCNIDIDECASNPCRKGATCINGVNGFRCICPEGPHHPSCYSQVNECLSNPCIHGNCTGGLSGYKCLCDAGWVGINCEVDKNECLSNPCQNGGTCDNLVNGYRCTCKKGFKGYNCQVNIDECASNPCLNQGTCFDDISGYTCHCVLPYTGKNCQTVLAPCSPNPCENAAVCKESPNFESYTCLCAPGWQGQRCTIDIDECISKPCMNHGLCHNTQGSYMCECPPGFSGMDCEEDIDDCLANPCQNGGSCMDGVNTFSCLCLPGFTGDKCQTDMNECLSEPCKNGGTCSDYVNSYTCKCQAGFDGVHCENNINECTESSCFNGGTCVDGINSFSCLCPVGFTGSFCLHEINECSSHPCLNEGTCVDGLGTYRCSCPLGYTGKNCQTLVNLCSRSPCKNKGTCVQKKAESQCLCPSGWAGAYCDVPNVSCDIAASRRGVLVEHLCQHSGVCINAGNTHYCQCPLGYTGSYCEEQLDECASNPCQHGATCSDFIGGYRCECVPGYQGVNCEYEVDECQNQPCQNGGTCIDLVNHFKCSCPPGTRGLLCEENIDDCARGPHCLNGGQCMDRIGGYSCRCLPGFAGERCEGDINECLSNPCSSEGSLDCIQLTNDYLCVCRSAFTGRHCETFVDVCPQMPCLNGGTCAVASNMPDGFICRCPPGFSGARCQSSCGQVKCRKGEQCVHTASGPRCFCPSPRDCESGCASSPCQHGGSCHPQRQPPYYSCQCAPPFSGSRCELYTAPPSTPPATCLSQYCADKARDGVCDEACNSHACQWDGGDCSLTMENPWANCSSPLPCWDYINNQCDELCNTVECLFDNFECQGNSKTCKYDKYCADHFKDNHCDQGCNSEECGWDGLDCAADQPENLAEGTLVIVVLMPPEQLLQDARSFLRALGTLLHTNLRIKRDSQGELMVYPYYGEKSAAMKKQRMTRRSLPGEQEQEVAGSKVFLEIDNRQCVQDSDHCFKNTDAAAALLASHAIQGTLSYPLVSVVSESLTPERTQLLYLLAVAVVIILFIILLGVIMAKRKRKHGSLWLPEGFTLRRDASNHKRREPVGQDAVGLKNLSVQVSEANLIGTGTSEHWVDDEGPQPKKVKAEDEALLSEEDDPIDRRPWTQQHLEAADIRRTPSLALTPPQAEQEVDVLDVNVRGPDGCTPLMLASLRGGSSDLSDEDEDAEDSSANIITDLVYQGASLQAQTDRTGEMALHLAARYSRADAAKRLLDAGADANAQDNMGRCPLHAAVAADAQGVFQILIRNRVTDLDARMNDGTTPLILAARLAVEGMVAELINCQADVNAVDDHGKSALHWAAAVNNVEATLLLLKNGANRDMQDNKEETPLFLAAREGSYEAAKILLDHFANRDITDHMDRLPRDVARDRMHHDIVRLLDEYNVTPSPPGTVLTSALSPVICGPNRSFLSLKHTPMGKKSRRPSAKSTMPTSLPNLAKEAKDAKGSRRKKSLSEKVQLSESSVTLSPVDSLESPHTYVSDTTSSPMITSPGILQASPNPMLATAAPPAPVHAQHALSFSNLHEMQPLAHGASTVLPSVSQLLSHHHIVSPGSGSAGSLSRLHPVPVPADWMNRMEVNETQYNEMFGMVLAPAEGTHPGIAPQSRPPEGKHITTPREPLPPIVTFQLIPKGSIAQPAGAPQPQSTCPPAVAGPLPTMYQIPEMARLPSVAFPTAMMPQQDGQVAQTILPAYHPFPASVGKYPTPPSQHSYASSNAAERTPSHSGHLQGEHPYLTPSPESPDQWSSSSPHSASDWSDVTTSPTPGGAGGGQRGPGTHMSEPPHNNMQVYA
Assay [6] concerns the target Pro-neuregulin-1, membrane-bound isoform (Homo sapiens) (UniProt Q02297). Nature of the assay: small molecules binding neuregulin-1 protein – biochemical, small-molecule microarray, fluorescence 635/667, psychiatric disease protein project, primary screen (AID 1075).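 Further: score combines 667 nm spot fluorescence with signal to noise.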 The settings on record: NRG1 binding, 635 nm fluorescence, higher = more signal.
The test system of assay [7] is Neuregulin-1 EGF-like domain. As to the kind of experiment: small molecules binding NRG1 EGF domain – biochemical, small-molecule microarray, 635 nm fluorescence, primary screen (AID 1081).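 Further: binding of the protein to compounds printed on small-molecule microarray slides.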 The conditions noted are these: higher = more signal.
Assay [8] in a line: FRG1 expression reporter modulators in myotubes – cell-based, C2C12 myotubes, firefly/Renilla luciferase, luminescence, FRG1 inhibition for FSHD, primary screen (AID 1084). The conditions noted are these: FRG1 promoter luciferase, higher = more signal, called active from +8 up or from −8 down.
Assay [9] in a line: small molecules captured by biotinylated probe aFST – biochemical, small-molecule microarray, fluorescence 635/667, stem cell growth factor project, primary screen (AID 1086).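 Further: score merges 667 nm fluorescence with signal-to-noise of each printed compound spot.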 The conditions noted are these: higher = more signal.
The nature of assay [10]: binders of probe aHhip on microarray, primary screen, stem cell growth factor project, biochemical, small-molecule microarray, fluorescence 635/667 (AID 1087).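 Further: score merges spot fluorescence at 667nm with spot signal to noise ratio.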 The conditions noted are these: higher = more signal.

Chain of Pro-neuregulin-1, membrane-bound isoform (Homo sapiens) (Q02297 whole entry, looked up, the tested form may be a part, canonical isoform): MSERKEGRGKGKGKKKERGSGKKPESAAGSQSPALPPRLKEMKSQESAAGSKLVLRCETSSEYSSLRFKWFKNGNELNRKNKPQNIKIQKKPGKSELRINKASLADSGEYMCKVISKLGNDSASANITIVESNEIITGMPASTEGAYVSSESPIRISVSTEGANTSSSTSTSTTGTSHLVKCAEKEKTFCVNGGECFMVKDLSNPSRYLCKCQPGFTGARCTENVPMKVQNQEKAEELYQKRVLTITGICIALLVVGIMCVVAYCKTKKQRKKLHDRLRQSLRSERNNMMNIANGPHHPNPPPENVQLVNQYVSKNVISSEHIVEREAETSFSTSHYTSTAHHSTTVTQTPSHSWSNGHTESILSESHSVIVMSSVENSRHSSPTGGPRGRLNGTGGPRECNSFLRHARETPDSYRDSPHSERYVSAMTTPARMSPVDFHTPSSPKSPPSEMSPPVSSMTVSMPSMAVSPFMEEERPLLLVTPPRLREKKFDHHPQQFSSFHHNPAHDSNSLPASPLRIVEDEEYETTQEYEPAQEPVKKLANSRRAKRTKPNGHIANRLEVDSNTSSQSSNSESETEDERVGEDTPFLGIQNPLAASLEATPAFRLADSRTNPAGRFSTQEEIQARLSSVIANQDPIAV

Turning to `COC(=O)[C@@]1(Cc2ccc(F)cc2)[C@H]2c3cc(C(=O)N4CCCC4)n(CCc4c[nH]c5cc(F)ccc45)c3C[C@H]2CN1C(=O)c1ccccc1`, the composite z-score amounted to 0.198 in assay [1]; 0.197 in assay [2]; 0.289 in assay [3]; 0.634 in assay [4]; 1.68 in [5]; 2.01 in assay [6]. Moreover, the composite z-score worked out at 1.35 in assay [7], 1.69 in assay [9] and 0.281 in [10]. Also, the z-score in assay [8] is 0.53 (inactive).

Turning to `COC(=O)C(CC#Cc1ccc2c(c1)[C@]1(C(=O)N2)[C@H](C(=O)N2CCCCCCC2)[C@H]2C(=O)O[C@H](c3ccccc3)[C@H](c3ccccc3)N2[C@@H]1c1ccc(OCCO)cc1)C(=O)OC`, the composite z-score in [1] worked out at 3.58; in [2] it was 2.87; in assay [3], 0.941; in [4] it was 1.37; in assay [5], 1.75; in assay [6], 2.94. Also, the values for the composite z-score in [7], in assay [9] and in assay [10] were 1.33, 3.35 and 2.77, respectively. Further, the z-score in assay [8] is 1.91 (inactive).

As to `CCOC(=O)C[C@H]1[C@H](OC(=O)c2ccccc2-c2ccccc2)[C@@H](NC(=O)CC(C)C)c2cc(OCCCO)ccc2N1C(=O)c1ccccc1`, the composite z-score in assay [1] is -0.565; in assay [2] it was 0.115; in [3], -0.0632; in assay [4], 0.351; in [5], 0.527; in [6], 0.092. The composite z-score in assay [7] is 0.606; in assay [9], 0.324; in [10], -0.137. For the same compound, the z-score in [8] is 0.077 (inactive).

On to `COCCOC(=O)N1C(=O)[C@@]2(c3cc(C#CCNC(N)=O)ccc31)[C@H](c1ccccc1OCCO)N1[C@H](c3ccccc3)[C@H](c3ccccc3)OC(=O)[C@H]1[C@@H]2C(=O)N1CCCCCCC1`, for which the composite z-score worked out at 1.63 in assay [1]; 0.646 in assay [2]; 0.0495 in assay [3]; 0.57 in assay [4]; 0.725 in assay [5]; 0.665 in assay [6]. Moreover, the values for the composite z-score in [7], in assay [9] and in assay [10] were 1.1, 1.29 and 1, respectively. In assay [8], the z-score was 0.515 (inactive).

For the compound `COc1ccc([Si](C)(C)[C@H]2[C@H](CC(=O)N(CCO)Cc3ccccc3)O[C@@]3(C(=O)N(c4ccccc4)c4ccccc43)[C@@H]2C)cc1`, the composite z-score in assay [1] is -0.249; in assay [2], -0.182; in assay [3] it was -0.0261; in assay [4], 0.638; in [5] it was 0.199; in [6] it was 0.951. The composite z-score is 0.46 in [7], 0.294 in [9] and -0.0581 in [10]. Also, in assay [8], the z-score was -1.91 (inactive).

As to `CC(=O)NCCCC[C@@H]1NC(=O)[C@H]2C[C@@H](C(=O)O)[C@@H](c3cccc(OCCO)c3)N2C1=O`, the composite z-score in assay [1] was -0.318; in [2], 1.1; in assay [3], 0.0761; in assay [4] it was 0.841; in assay [5], 1.15; in assay [6] it was 1.14. Besides, the composite z-score in assay [7] was 1.18; in assay [9], 0.491; in assay [10] it was -0.0862. Besides, the z-score in [8] is 0.618 (inactive).

In the case of `[N-]=[N+]=NCc1ccccc1[C@H]1OC(c2ccc(OCCCO)cc2)=N[C@@]1(Cc1ccccc1N=[N+]=[N-])C(=O)O`, the composite z-score in assay [1] was determined as 0.377; in [2] it was 1.08; in assay [3] it was 0.0997; in assay [4] it was 0.503; in assay [5] it was 1.37; in assay [6], 1.21. For the same compound, the figures for the composite z-score in assay [7], in assay [9] and in [10] were 1.24, 0.632 and 0.0623, respectively. Moreover, the z-score in assay [8] was 4.15 (inactive).

On to `O=C1O[C@H](c2ccccc2)[C@H](c2ccccc2)N2[C@H]1[C@@H](C(=O)N1CCCCCCC1)[C@]1(C(=O)Nc3ccc(C#CCCO)cc31)[C@H]2c1ccc(O)cc1`, for which the composite z-score turned out to be 3.79 in assay [1]; 2.62 in assay [2]; 0.978 in assay [3]; 1.4 in [4]; 1.79 in assay [5]; 2.79 in assay [6]. In addition, the composite z-score came to 1.42 in [7], 3.34 in assay [9] and 1.7 in assay [10]. Moreover, the z-score in assay [8] is -1.1 (inactive).

As to `COCCCNC(=O)[C@@]1(CCC(=O)OC(C)(C)C)N=C(c2ccc(OCCCO)cc2)O[C@H]1c1ccccc1`, the composite z-score in [1] was determined as 0.593; in [2], 0.737; in assay [3] it was 0.0584; in [4] it was 0.186; in assay [5], 1.23; in [6] it was 1.64. The composite z-score in assay [7] was determined as 1.3; in assay [9], 1.16; in assay [10], 0.0424. Moreover, the z-score in assay [8] was -1.79 (inactive).

On to `C=CCNC(=O)[C@@H]1[C@H]2C(=O)O[C@H](c3ccccc3)[C@H](c3ccccc3)N2[C@H](c2ccc(O)cc2)[C@@]12C(=O)N(C(=O)OCCOC)c1ccc(C#CCC(C(=O)OC)C(=O)OC)cc12`, for which the composite z-score in assay [1] was -0.292; in assay [2] it was 1.27; in [3] it was 0.048; in assay [4], 0.769; in assay [5], 1.14; in assay [6] it was 0.946. The composite z-score in assay [7] was 1.18; in [9], 0.884; in assay [10], 0.0266. In [8], the z-score is -0.614 (inactive).

For the compound `O=C1O[C@@H](c2ccccc2)[C@@H](c2ccccc2)N2[C@@H](c3ccccc3OCCO)[C@]3(C(=O)Nc4ccc(C#CC5(O)CCCCCC5)cc43)[C@@H](C(=O)N3CCCCCCC3)[C@H]12`, the composite z-score in [1] was determined as 4.04; in [2] it was 2.44; in assay [3], 1.08; in [4] it was 1.47; in assay [5] it was 1.89; in assay [6] it was 2.67. Further, the composite z-score in [7] amounted to 1.4; in assay [9], 3.81; in assay [10] it was 3.97. Also, the z-score in assay [8] was -1.05 (inactive).

Regarding `O=C1NC(=O)C2C1C=CC(C(O)C1CCCCC1)N2Nc1ccccn1` (stereo not given), the composite z-score is -0.236 in assay [1]; 0.0046 in assay [2]; -0.0524 in [3]; 0.235 in [4]; 0.629 in assay [5]; 1.37 in assay [6]. The composite z-score was 1.32 in [7], 0.265 in assay [9] and -0.374 in assay [10]. Moreover, the z-score in [8] was 1.64 (inactive).

`CCOC(=O)C[C@H]1[C@H](OC(=O)c2ccc(-c3ccccc3)cc2)[C@@H](NC(=O)c2ccc(-c3ccccc3)cc2)c2cc(OCCCO)ccc2N1C(=O)c1ccccc1`: the composite z-score in assay [1] was -0.326; in assay [2], 0.254; in [3], -0.0317; in assay [4] it was 0.573; in [5], 0.528; in assay [6] it was 0.534. Also, the composite z-score was 0.905 in assay [7], 0.627 in assay [9] and -0.213 in assay [10]. The z-score in assay [8] was -0.281 (inactive).

Regarding `CN1C(=O)C2CC=C(C3=CCO[C@@H]3[C@H]3CCCN3S(=O)(=O)c3ccccc3[N+](=O)[O-])CC2C1=O` (stereo not given in full), the composite z-score is 0.895 in assay [1]; -0.216 in assay [2]; -0.166 in assay [3]; 0.114 in assay [4]; -0.456 in assay [5]; 0.789 in assay [6]. In addition, the results for the composite z-score in assay [7], in [9] and in [10] were -0.132, 0.0699 and 0.0373, respectively. Besides, in [8], the z-score was -0.869 (inactive).
